Calls of active or inactive are those of the source.

One assay is described as follows: probe aCHRDL2 binding to arrayed compounds – biochemical, biotinylated probe, 635/667 nm fluorescence, primary screen (AID 1100). The following applies: small-molecule microarray, higher = more signal.
Regarding `C=C(CCCC)/C(=C/C[C@@H](OC(=O)c1ccncc1)c1ccccc1OCCO)c1cnc2ccccc2c1`, the composite z-score came to 0.178.
The same measure, in the same setting: in the case of `O=C1c2ccccc2[C@](Cc2ccccc2I)(C(=O)NCC(F)(F)F)[C@H](c2ccc(CO)cc2)N1C1CCCCC1` it was 0.821.
The same measure, in the same setting: the figure for `CC(C)N1C(=O)C[C@@](C(=O)NCCCN(C)C)(c2ccc([N+](=O)[O-])cc2)[C@H]1c1ccc(CO)cc1` is 0.692.
For the compound `C=C[C@@H](COC(C)=O)N(C(=O)OC(C)(C)C)S(=O)(=O)c1ccc(Br)cc1`, the composite z-score was -0.152.
Take `CC1CC/C=C\[C@H]2OC34C=CCN(c5ccc(Cl)cc5)C(=O)[C@H]3N(CCCCCO)C(=O)[C@]4(C)C2C(=O)O1` (stereo partly specified): the composite z-score was found to be 0.648.
Still for that read-out and setting: the figure for `O=C1O[C@H](c2ccccc2)[C@H](c2ccccc2)N2[C@H]1[C@@H](C(=O)Nc1nc3ccccc3s1)[C@]1(C(=O)Nc3ccc(C#CCCO)cc31)[C@H]2c1ccc(O)cc1` is 0.673; for `COCCOC(=O)N1C(=O)[C@@]2(c3cc(C#CC4(O)CCCCCC4)ccc31)[C@H](c1ccc(O)cc1)N1[C@H](c3ccccc3)[C@H](c3ccccc3)OC(=O)[C@H]1[C@@H]2C(=O)NC[C@H](O)c1ccccc1` it is 0.692.
`O=C1O[C@@H](c2ccccc2)[C@@H](c2ccccc2)N2[C@@H](c3ccccc3OCCO)[C@]3(C(=O)Nc4ccc(C#CCCO)cc43)[C@@H](C(=O)N3CCCCCCC3)[C@H]12`: the composite z-score was 1.87.
The compound `COc1ccc([Si](C)(C)[C@@H]2[C@@H](CCO)O[C@]3(C(=O)N(Cc4ccc(N5CCCCC5=O)cc4)c4ccccc43)[C@H]2C)cc1` registered a composite z-score of -0.756.
The same measure, in the same setting: the figure for `O=C(NCC(F)(F)F)[C@@H]1c2ccccc2C(=O)N(Cc2cc(F)cc(C(F)(F)F)c2)[C@H]1c1ccc(CO)cc1` is 0.941; for `Cc1ccccc1C(O)C1C=CC2C(=O)N(C)C(=O)C2N1N(c1ccccc1)c1ccccc1` (stereo unspecified) it is 0.11; for `O=C(CS)NCCCCCCNC(=O)[C@H]1C[C@H]2C(=O)N[C@@H](Cc3ccccc3)C(=O)N2[C@H]1c1ccc(O)cc1` it is -0.0488.
On the same count and under the same terms, the figure for `C=CCN1Cc2ccccc2[C@H]2OC(c3ccc(OCCCO)cc3)=N[C@@]2(CC=C)C1=O` is 1.09.
As for `CO[C@]12C=C(Br)[C@@H](C[C@@H]1c1cccc(C)c1)[C@@]1(CO1)C2=O`, the composite z-score is -0.284.
Still for that read-out and setting: in the case of `C=CC[C@]1(C(=O)O)COC(c2ccc(OCCCO)cc2)=N1` it was 0.568.
The same measure, in the same setting: the figure for `CCOC(=O)[C@H]1[C@@H]2C(=O)N3CCC[C@H]3[C@H](O[Si](C(C)C)(C(C)C)C(C)C)[C@H]2C=C2CCN(S(=O)(=O)c3ccc(C)cc3)C[C@H]21` is -0.535; for `CN(C)CCCCNC(=O)[C@@H]1C[C@@H]2C(=O)N[C@@H](Cc3ccccc3)C(=O)N2[C@@H]1c1cccc(OCCO)c1` it is 0.393; for `C=C(C)C1CCC(C(O)C2C=CC3C(=O)N(C)C(=O)C3N2N2CCCCC2)CC1` (stereo unspecified) it is 0.67.
Take `CN1C(=O)C2C=CC(C(O)c3ccccn3)N(N(c3ccccc3)c3ccccc3)C2C1=O` (stereo unspecified): the composite z-score is 0.711.
Still for that read-out and setting: the figure for `CN(C)CCCNC(=O)[C@@]1(C)c2ccccc2C(=O)N(Cc2ccccc2)[C@H]1c1ccc(CO)cc1` is 0.683.
On the same count and under the same terms, in the case of `C=CCNC(=O)[C@@H]1[C@H]2C(=O)O[C@H](c3ccccc3)[C@H](c3ccccc3)N2[C@H](c2ccc(O)cc2)[C@@]12C(=O)N(C(=O)OCCOC)c1ccc(C#CC3(O)CCCCCC3)cc12` it was 0.854; in that of `CN(C)C(=O)[C@@]1(Cc2ccccc2CN=[N+]=[N-])N=C(c2ccc(OCCCO)cc2)O[C@H]1c1ccccc1CN=[N+]=[N-]`, 0.915.
The same measure, in the same setting: the figure for `O=C1O[C@@H](c2ccccc2)[C@@H](c2ccccc2)N2[C@@H](c3ccc(O)cc3)[C@]3(C(=O)Nc4ccc(C#CC5=CCCCC5)cc43)[C@@H](C(=O)NC[C@H](O)c3ccccc3)[C@H]12` is 0.757.
Regarding `CC(C)(C)OC(=O)CC[C@]1(C(=O)NCc2ccccc2)N=C(c2ccc(OCCCO)cc2)O[C@H]1c1ccccc1CN=[N+]=[N-]`, the composite z-score stood at 0.545.
`CC(C)C[C@@H]1NC(=O)[C@@H]2C[C@H](C(=O)NCCCCN(C)C)[C@H](c3cccc(OCCO)c3)N2C1=O` registered a composite z-score of 0.0176.

Another assay can be described thus: change in splice reporter luminescence, either direction, cell-based, HEK293, spliceosome inhibition project, primary screen (AID 1101).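 Note: HEK293 cells carrying a splicing-competent luciferase reporter gene; test concentration not given here.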 As to conditions: HEK293 splicing luciferase reporter, 24 h, higher = more signal, called active from +8 up or from −8 down.
For the compound `COCCOC(=O)N1C(=O)[C@@]2(c3cc(C#CC4=CCCCC4)ccc31)[C@H](C(N)=O)[C@H]1C(=O)O[C@H](c3ccccc3)[C@H](c3ccccc3)N1[C@@H]2c1ccccc1OCCO`, the z-score was -1.88 (inactive).
Still for that read-out and setting: the figure for `O=C1NC(=O)C2C1C=CC(C(O)c1ccco1)N2Nc1ccccn1` (stereo unspecified) is 1.69 (inactive); for `CCCCN1CC=CC23O[C@@H]4/C=C\CCC(C)OC(=O)C4[C@H]2C(=O)N(C(CO)C(C)C)[C@@H]3C1=O` (stereo partly specified) it is 0.0563 (inactive); for `CC=CC(O)C1C=CC2C(=O)N(c3ccccc3)C(=O)C2N1Nc1ccccc1F` (stereo unspecified) it is 0.095 (inactive).
For the compound `COc1ccccc1CN1C(=O)c2ccccc2[C@](Cc2ccccc2I)(C(=O)NCC(F)(F)F)[C@@H]1c1ccc(CO)cc1`, the z-score was 0.377 (inactive).
Still for that read-out and setting: in the case of `O=C1NC(=O)C2C1C=CC(C(O)c1c(F)cccc1Cl)N2Nc1ccc(Cl)cc1Cl` (stereo unspecified) it was 1.57 (inactive).
The same measure, in the same setting: in the case of `COC(=O)[C@@]1(Cc2ccccc2)[C@H]2c3cc(C(=O)N(C)C)n(CCc4ccc(O)c(OC)c4)c3C[C@H]2CN1C(=O)c1ccccc1` it was 0.905 (inactive).
On the same count and under the same terms, in the case of `CCCNC(=O)[C@@H]1c2ccccc2C(=O)N(C(C)C)[C@H]1c1ccc(CO)cc1` it was 0.844 (inactive).
`[N-]=[N+]=Nc1ccccc1[C@H]1OC(c2ccc(OCCCO)cc2)=N[C@@]1(Cc1ccccc1)C(=O)N1CCCCC1`: the z-score was 1.35 (inactive).
The same measure, in the same setting: the figure for `C=CCC(OC(C)=O)[C@@H]1[C@@H](N(Cc2cccc3ccccc23)C(=O)Cc2ccc(F)cc2)c2cc(OCCCO)ccc2N1C(=O)c1ccc2ccccc2n1` (stereo partly specified) is 0.866 (inactive).
On the same count and under the same terms, in the case of `C[N+](C)(C)CCCC[C@@H]1NC(=O)[C@H]2C[C@@H](C(=O)NCCCCCCN)[C@@H](c3ccc(O)cc3)N2C1=O` it was 0.587 (inactive).
Turning to `C=C(CCCC)/C(=C/C[C@@H](OC(=O)c1ccncc1)c1ccccc1OCCO)c1cnc2ccccc2c1`, the z-score was 1.03 (inactive).
In the case of `O=C1c2ccccc2[C@](Cc2ccccc2I)(C(=O)NCC(F)(F)F)[C@H](c2ccc(CO)cc2)N1C1CCCCC1`, the z-score was 1.47 (inactive).
Still for that read-out and setting: in the case of `CC(C)N1C(=O)C[C@@](C(=O)NCCCN(C)C)(c2ccc([N+](=O)[O-])cc2)[C@H]1c1ccc(CO)cc1` it was 0.313 (inactive); in that of `C=C[C@@H](COC(C)=O)N(C(=O)OC(C)(C)C)S(=O)(=O)c1ccc(Br)cc1`, 0.446 (inactive); in that of `CC1CC/C=C\[C@H]2OC34C=CCN(c5ccc(Cl)cc5)C(=O)[C@H]3N(CCCCCO)C(=O)[C@]4(C)C2C(=O)O1` (stereo partly specified), 0.4 (inactive).
Still for that read-out and setting: the figure for `O=C1O[C@H](c2ccccc2)[C@H](c2ccccc2)N2[C@H]1[C@@H](C(=O)Nc1nc3ccccc3s1)[C@]1(C(=O)Nc3ccc(C#CCCO)cc31)[C@H]2c1ccc(O)cc1` is -0.285 (inactive).
On to `COCCOC(=O)N1C(=O)[C@@]2(c3cc(C#CC4(O)CCCCCC4)ccc31)[C@H](c1ccc(O)cc1)N1[C@H](c3ccccc3)[C@H](c3ccccc3)OC(=O)[C@H]1[C@@H]2C(=O)NC[C@H](O)c1ccccc1`, for which the z-score was 0.355 (inactive).
Still for that read-out and setting: in the case of `O=C1O[C@@H](c2ccccc2)[C@@H](c2ccccc2)N2[C@@H](c3ccccc3OCCO)[C@]3(C(=O)Nc4ccc(C#CCCO)cc43)[C@@H](C(=O)N3CCCCCCC3)[C@H]12` it was -1.32 (inactive).
Still for that read-out and setting: the figure for `COc1ccc([Si](C)(C)[C@@H]2[C@@H](CCO)O[C@]3(C(=O)N(Cc4ccc(N5CCCCC5=O)cc4)c4ccccc43)[C@H]2C)cc1` is -1.73 (inactive); for `O=C(NCC(F)(F)F)[C@@H]1c2ccccc2C(=O)N(Cc2cc(F)cc(C(F)(F)F)c2)[C@H]1c1ccc(CO)cc1` it is 0.408 (inactive).
Still for that read-out and setting: in the case of `Cc1ccccc1C(O)C1C=CC2C(=O)N(C)C(=O)C2N1N(c1ccccc1)c1ccccc1` (stereo unspecified) it was 0.595 (inactive).
Consider `O=C(CS)NCCCCCCNC(=O)[C@H]1C[C@H]2C(=O)N[C@@H](Cc3ccccc3)C(=O)N2[C@H]1c1ccc(O)cc1`, for which the z-score was -0.239 (inactive).
Still for that read-out and setting: in the case of `C=CCN1Cc2ccccc2[C@H]2OC(c3ccc(OCCCO)cc3)=N[C@@]2(CC=C)C1=O` it was -0.308 (inactive); in that of `CO[C@]12C=C(Br)[C@@H](C[C@@H]1c1cccc(C)c1)[C@@]1(CO1)C2=O`, -0.258 (inactive); in that of `C=CC[C@]1(C(=O)O)COC(c2ccc(OCCCO)cc2)=N1`, -0.565 (inactive).
With `CCOC(=O)[C@H]1[C@@H]2C(=O)N3CCC[C@H]3[C@H](O[Si](C(C)C)(C(C)C)C(C)C)[C@H]2C=C2CCN(S(=O)(=O)c3ccc(C)cc3)C[C@H]21`, the z-score was -1.73 (inactive).
Still for that read-out and setting: in the case of `CN(C)CCCCNC(=O)[C@@H]1C[C@@H]2C(=O)N[C@@H](Cc3ccccc3)C(=O)N2[C@@H]1c1cccc(OCCO)c1` it was -1.88 (inactive).
Same read-out and setting: the figure for `C=C(C)C1CCC(C(O)C2C=CC3C(=O)N(C)C(=O)C3N2N2CCCCC2)CC1` (stereo unspecified) is 0.929 (inactive); for `CN1C(=O)C2C=CC(C(O)c3ccccn3)N(N(c3ccccc3)c3ccccc3)C2C1=O` (stereo unspecified) it is 0.527 (inactive); for `CN(C)CCCNC(=O)[C@@]1(C)c2ccccc2C(=O)N(Cc2ccccc2)[C@H]1c1ccc(CO)cc1` it is 0.711 (inactive).
Still for that read-out and setting: the figure for `C=CCNC(=O)[C@@H]1[C@H]2C(=O)O[C@H](c3ccccc3)[C@H](c3ccccc3)N2[C@H](c2ccc(O)cc2)[C@@]12C(=O)N(C(=O)OCCOC)c1ccc(C#CC3(O)CCCCCC3)cc12` is -0.565 (inactive); for `CN(C)C(=O)[C@@]1(Cc2ccccc2CN=[N+]=[N-])N=C(c2ccc(OCCCO)cc2)O[C@H]1c1ccccc1CN=[N+]=[N-]` it is 1.2 (inactive); for `O=C1O[C@@H](c2ccccc2)[C@@H](c2ccccc2)N2[C@@H](c3ccc(O)cc3)[C@]3(C(=O)Nc4ccc(C#CC5=CCCCC5)cc43)[C@@H](C(=O)NC[C@H](O)c3ccccc3)[C@H]12` it is -1.41 (inactive).
In the case of `CC(C)(C)OC(=O)CC[C@]1(C(=O)NCc2ccccc2)N=C(c2ccc(OCCCO)cc2)O[C@H]1c1ccccc1CN=[N+]=[N-]`, the z-score was 0.22 (inactive).
On the same count and under the same terms, the figure for `CC(C)C[C@@H]1NC(=O)[C@@H]2C[C@H](C(=O)NCCCCN(C)C)[C@H](c3cccc(OCCO)c3)N2C1=O` is -0.464 (inactive).
